Vaccinia Venus: qHTS for Stage-Specific Inhibitors of Vaccinia Orthopoxvirus: Venus Reporter Primary qHTS; Vaccinia virus Venus reporter expression, fluorescence; Potency, µM (doses to about 36.5 µM), usual class: inhibitors; 330,000 compounds, 0.46% hits; AID 720580, 2013; calls by dose curve; tested in A549 cells; further: nearly all actives have a fitted effect of over 30% in size
NS1 function inh: qHTS Assay for Inhibitors of Influenza NS1 Protein Function; AID 2326, 2010; 270,000 compounds, 0.4% hits; Potency, µM (top dose mostly 46.1 µM); calls by dose curve; further: actives are rising curves; nearly all actives have a fitted effect of over 50% in size
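Read-out: OD600 growth recovery of NS1-expressing budding yeast. Cells grown overnight at 30C in -URA glucose medium, washed, resuspended and diluted 1:100 in 2% galactose assay medium, pH 6.0. Same strain lacking NS1 served as positive control.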
Pf growth 96h: Primary qHTS for delayed death inhibitors of the malarial parasite plastid, 96 hour incubation. P. falciparum luciferase reporter growth, 96 h. Potency, µM (titrated, usually from 28.7 µM), actives largely listed as inhibitors. 320,000 compounds, 6.9% hits. AID 504834, 2011
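P. falciparum expressing integrated firefly luciferase, in erythrocytes at 2% hematocrit, 0.05% parasitemia, incubated with compounds 96 h at 37 C, 5% CO2. Growth inhibition read as loss of luminescence; two-generation exposure targets delayed-death apicoplast inhibitors.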
HCV inh: qHTS Assay for Inhibitors of Hepatitis C Virus (HCV). Huh7.5.1 HCVcc-Cre infection, luciferase reporter, 44 h. Potency, µM (doses to about 41.8 µM), most hits filed as inhibitors. 340,000 compounds, 3.4% hits
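Seed cells (1,000/well) for 4 h; treat with compound and infect with HCVcc-Cre, moi about 0.5. Incubate 44 h, then detect luciferase activity.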
VACV mCherry inh: qHTS for Stage-Specific Inhibitors of Vaccinia Orthopoxvirus: mCherry Reporter Primary qHTS. Vaccinia virus mCherry reporter infection, fluorescence. Potency, µM (series often up to 36.5 µM), actives largely listed as inhibitors. 310,000 compounds, 0.63% hits. AID 720579, 2013; calls by dose curve; tested in A549 cells; further: nearly all actives have a fitted effect of over 35% in size
Pf growth 48h: Primary qHTS for delayed death inhibitors of the malarial parasite plastid, 48 hour incubation | P. falciparum luciferase growth in erythrocytes, 48 h | Potency, µM (doses to about 28.7 µM), actives largely listed as inhibitors | 310,000 compounds, 5.9% hits | AID 504832, 2011
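Here the parasites carry a stable luciferase gene and grow inside erythrocytes in Albumax-based RPMI medium with compound for one erythrocytic cycle. Activity is scored as loss of luminescent signal.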
Numbers stand for hits; - = inactive; ? = inconclusive; . = not tested or not shown; ! = a repeat was not active; [ ] = another dose, or the depositor's remark. Shown are actives, neighbours in structure and some others; about 11% of the full set was active somewhere. Unless noted, the call rests on the fitted dose curve; in most records, active means well fitted inhibition curve with a large enough effect; inconclusive means small, poorly fitted or top-dose-only effect, or another doubt; inactive means no such curve, though single readings can be large or run the other way.

SMILES	Vaccinia Venus	NS1 function inh	Pf growth 96h	HCV inh	VACV mCherry inh	Pf growth 48h
CCOC(=O)N1CCN(CC(=O)Nc2ccc(F)c(F)c2)CC1	-	.	-	-	-	-
CCOC(=O)c1ccccc1NC(=O)c1sc2nc3n(c(=O)c2c1C)CCCCC3	-	.	.	.	-	.
N#Cc1ccc(C(=O)CN2CCN(c3ccccc3)CC2)cc1	-	-	-	-	-	?
COc1ccccc1S(=O)(=O)Cc1ccc(C(=O)N2CCN(c3ccc(C)cc3)C(C)C2)o1 (stereo not given)	?	-	?	?	-	12µM
Cc1ccc(N2CCN(C3=NC(=O)/C(=C\c4cn[nH]c4-c4ccccc4)S3)CC2)cc1	-	-	?	?	-	5.86µM
O=C(N/N=C/c1ccc([N+](=O)[O-])o1)C(O)c1ccccc1 (stereo not given)	.	-	?	?	.	?
CSc1nc(NCC(C)C)c2c3c(sc2n1)CN(C)CC3	.	-	3.3µM	?	.	?
C=CCN1CN(Cc2ccco2)CNC1=S	-	-	-	-	-	-
CCCCn1nc(NC(=O)c2cccs2)c2cc3ccccc3nc21	.	-	-	?	.	-
CC(C)(C)c1[nH]nc2c1C(Cc1ccccc1)C(C#N)=C(N)O2 (stereo not given)	-	-	-	-	-	10.4µM
COc1ccc(CCNC(=O)c2cc(-c3ccc(C)c(C)c3O)n[nH]2)cc1OC	?	-	15µM	?	.	.
Cc1oc(-c2cccc(F)c2)nc1CN1CCCCC1CCc1ccccn1 (stereo not given)	.	-	?	-	.	13.1µM
CCOc1ccccc1CNC(c1ccccc1)c1ccccc1	.	-	?	-	.	-
O=C(Nc1ccc(N2CCCC2)c(S(=O)(=O)Nc2cccc(C(F)(F)F)c2)c1)c1cccs1	?	-	15µM	?	?	?
Fc1ccc(N2CCN(C(c3cccs3)c3nnnn3C3CCCC3)CC2)cc1 (stereo not given)	-	-	-	-	-	10µM
Cc1ccc(-n2ncc3c2CCCC3NC(=O)CCCN2CCCCC2=O)cc1C (stereo not given)	-	-	13.1µM	?	-	-
COCCN(CCOC)c1cc(C)c(C#N)c2nc3ccccc3n12	-	-	10.4µM	-	.	?
CC(NC(=O)c1cccc(S(=O)(=O)N2CCN(C)CC2)c1)C1CC2CCC1C2 (stereo not given)	-	-	-	-	-	-
Cc1cc(=O)oc2c(C)c(OCC(=O)N(C)C)ccc12	-	-	?	-	.	-
Cc1ccc(OC(C)C(=O)N2CCc3ccccc32)cc1 (stereo not given)	-	-	.	-	.	2.9µM
Cc1c(Cl)cccc1NC(=O)CC(C(=O)O)C1CCCO1 (stereo not given)	.	-	.	?	.	-
CCC[C@@H](CNC)NC[C@H](Cc1ccccc1)NCCCCc1ccccc1	?	-	1.65µM	?	?	?
Cc1ccc(NCc2ccc(O)c3ncccc23)cc1C	-	-	?	?	-	-
CCCCOc1ccc(C(O)C(CN2CCOCC2)c2ccccc2)cc1 (stereo not given)	-[7.34 µM]	-	?	-	-[7.34 µM]	?
CC1Cc2ccccc2N1C(=O)c1cc2c(=O)n3ccccc3nc2n1C (stereo not given)	.	-	-	-	.	?
SMILES	Vaccinia Venus	NS1 function inh	Pf growth 96h	HCV inh	VACV mCherry inh	Pf growth 48h
CCCCNc1nc(Nc2ccc(C)c(Cl)c2)c2cnn(C)c2n1	.	-	-	12.6µM	.	?
C=CCn1c(O)c(C(CC)=NCCc2c[nH]c3ccccc23)c(=O)[nH]c1=O	-	-	?	?	?	?
O=C(CSc1cccc2cccnc12)Nc1cccc(S(=O)(=O)N2CCOCC2)c1	-	.	?	-	-	?
COc1ccc(CNC2CC(C)N(C)CC2C)cc1OC (stereo not given)	-	-	-	-	-	10.4µM
NCCSC1CC(=O)N(c2ccc(F)cc2)C1=O (stereo not given)	-	-	9.28µM	-	-	-
CCOc1ccc(CC(=O)Nc2c(C(N)=O)oc3ccc(Br)cc23)cc1OCC	-	-	12µM	-	-	.
CC(=O)N(c1ccc(Cl)cc1)c1cn(C(C)=O)c2ccccc12	-	-	-[5.75 µM]	-	-	-
O=C(C1=C[C@H](c2ccc(C(F)(F)F)cc2)C[C@H](OCCCCO)O1)N1CCN(Cc2ccc3c(c2)OCO3)CC1	?	-	3.7µM	?	-	5.86µM
Cc1cc(N/N=C/c2ccc(O)c(C)c2O)nc(-c2ccccc2O)n1	12.6µM	-	?	?	10µM	5.86µM
O=[N+]([O-])c1ccc2nc(NN=Cc3ccc(O)cc3)sc2c1	?	.	.	-	3.16µM	.
CCc1ccccc1OCC(=O)Nc1ccc(F)c(S(=O)(=O)N2CCOCC2)c1	-	.	13µM	?	-	?
O=C(c1cc2cc(F)ccc2[nH]1)N1CCCC(Nc2ccc(F)cc2)C1 (stereo not given)	-	-	?	-	-	-
COc1ccc(NC(=O)CSc2nc(C3CC3)nc3ccccc23)cc1	?	-	-	11µM	?	-
CC(CCc1ccccc1)NC(=O)Cc1ccccc1 (stereo not given)	-	-	-	-	-	-
COc1cc(/C=N/NC(=O)c2ccccn2)ccc1OC(=O)c1ccccc1Br	-	-	2.1µM	?	-	-
Cc1ccc(NS(=O)(=O)c2cc(-c3cc(C)no3)ccc2C(C)C)nc1	.	-	-	-	.	-
CCOC(=O)NC(NC(=S)Nc1ccc(OC)cc1)C(Cl)(Cl)Cl (stereo not given)	-	-	?	-	-	-
O=C(CC1C[C@H](C(=O)N2CCCCC2)[C@@]2(CCc3ccccc3)c3[nH]c4ccccc4c3CCN2C1=O)NCCc1ccccn1 (stereo not given in full)	?	.	.	-[8.37 µM]	10µM	.
CCOC(=O)C(=O)N1CCC(C(=O)OCC)CC1	-	-	-	-	-	-
CCOc1ccc(CN(C)C(=O)CCl)cc1	-	.	-[5.75 µM]	?	?	6.6µM
CC(=O)O[C@H]1C(=O)[C@@]2(C)[C@H]([C@H](OC(=O)c3ccccc3)[C@]3(O)C[C@H](OC(=O)[C@H](O)C(NC(=O)c4ccccc4)c4ccccc4)C(C)=C1C3(C)C)[C@]1(OC(C)=O)CO[C@@H]1C[C@@H]2O (stereo not given in full)	-	-	0.074µM	?	?	0.1µM
O=C(O)CSc1ncnc2sc3c(c12)CCC3	-	-	-	-	-	-
Clc1ccc(-c2noc(CN3CCCC3)n2)cc1	-	-	?	?	-	-
S=C(NCCc1cccc(Cl)c1)NCc1ccccc1	.	-	?	.	.	-
C=CCn1c(SCC(=O)Nc2ccc(-c3nc4ccc(C)cc4s3)cc2)nnc1-c1ccccc1	-	-	-	10µM	?	-
O=C(OCC(=O)N1CCN(C(=O)c2ccco2)CC1)c1ccccc1OCc1ccccc1	-	-	11.7µM	-	-	-
O=C(CSc1nnc(-c2ccccn2)n1Cc1ccco1)c1ccc(-c2ccccc2)cc1	.	-	-[5.75 µM]	?	.	-
COc1ccc(NS(=O)(=O)c2c(F)cccc2F)cc1S(=O)(=O)N1CCOCC1	-	.	?	-	-	?
CCOc1cc(CNCCSc2nnnn2C)cc(Br)c1OCc1ccc(F)cc1	-	-	10µM	?	-	?
